VP16 counter = inhibits Gal4-VP16 luciferase reporter, ROR gamma counter-screen; Drosophila S2 Gal4-VP16 UAS-luciferase, luminescence, 20 h; Potency, µM (series often up to 53.6 µM), actives largely listed as inhibitors; hit rate 3.5% among 310,000; AID 2546;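 note: Gal4-VP16 expression switched on by copper sulfate through the metallothionein promoter; nearly all actives have a fitted effect of over 50% in size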
ELG1 DNA repair = ELG1-dependent DNA repair inhibition | HEK293T ELG1-luciferase reporter, luminescence, 16 h; DNA damage induced by 5-fluorouridine | Potency, µM (series often up to 46.1 µM), hits mostly inhibitors | hit rate 2.3% among 330,000; note: nearly all actives have a fitted effect of over 55% in size
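Step one: seed 2,000 cells per well. Step two: pin-transfer compound or DMSO alongside 5-fluorouridine. Step three: incubate 16 hr, 37 °C, 5% CO2. Step four: add ONE-Glo, wait 30 min, read luminescence.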
RORg inh = ROR gamma (mouse) transcription inhibition; P51450; Drosophila S2 Gal4-RORgamma UAS-luciferase reporter, 20 h; Potency, µM (doses to about 53.6 µM), actives largely listed as inhibitors; hit rate 5.4% among 310,000; AID 2551; note: nearly all actives have a fitted effect of over 60% in size
Target sequence (P51450 whole entry, looked up, the tested form may be a part): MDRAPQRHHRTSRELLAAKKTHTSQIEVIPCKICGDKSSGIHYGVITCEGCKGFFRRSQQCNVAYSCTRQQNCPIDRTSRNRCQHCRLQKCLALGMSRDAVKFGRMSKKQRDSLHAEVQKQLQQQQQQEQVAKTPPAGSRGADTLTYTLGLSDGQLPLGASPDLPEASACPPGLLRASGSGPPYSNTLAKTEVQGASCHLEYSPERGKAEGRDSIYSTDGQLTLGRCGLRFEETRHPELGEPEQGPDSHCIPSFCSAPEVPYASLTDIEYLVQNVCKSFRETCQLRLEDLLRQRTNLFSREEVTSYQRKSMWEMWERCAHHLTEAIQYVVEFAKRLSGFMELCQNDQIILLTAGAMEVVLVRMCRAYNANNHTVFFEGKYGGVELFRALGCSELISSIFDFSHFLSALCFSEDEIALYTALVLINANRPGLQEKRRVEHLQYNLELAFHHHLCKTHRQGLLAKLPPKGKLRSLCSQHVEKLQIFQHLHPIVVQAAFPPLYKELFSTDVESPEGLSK
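In this cell-based reporter format, copper sulfate (700 uM final) drives Gal4–ROR gamma fusion expression from a metallothionein promoter in Drosophila Schneider cells; compounds preincubated 1 hr, reporter read after 20 hr at ambient temperature.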
TDP1 cell CPT = DT40-hTDP1 cell growth loss with CPT; chicken DT40 Tdp1-/-;hTDP1 cells + 20 nM CPT, ATP luminescence, 48 h; Potency, µM (doses to about 46.2 µM), hits mostly inhibitors; hit rate 12% among 420,000; note: nearly all actives have a fitted effect of over 55% in size
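Chicken DT40 Tdp1-/- cells complemented with human TDP1, 400 cells/well, exposed to compounds plus 20 nM camptothecin for at least 48 h at 37 C; viability read as ATP content by CellTiter-Glo luminescence.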
TDP1 cell noCPT = qHTS for Inhibitors of human tyrosyl-DNA phosphodiesterase 1 (TDP1): qHTS in cells in absence of CPT; DT40 Tdp1-/- hTDP1 cells, no CPT, ATP luminescence, 48 h; Potency, µM (series often up to 46.2 µM), most hits filed as inhibitors; hit rate 15% among 420,000; note: nearly all actives have a fitted effect of over 55% in size
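Compound effects on proliferation are scored in DT40 Tdp1-/-;hTDP1 cells in the absence of CPT. ATP levels (CellTiter-Glo luminescence) are recorded after a ≥48 hr, 37 °C incubation.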
IL1B secr inh = inhibitors of inflammasome signaling (IL-1 beta secretion); THP-1 LPS/ATP IL-1B secretion, AlphaLISA, 16 h; stronger effect = lower value; activity change, % at 57.5 µM; hit rate 4.7% among 360,000; in the data active = activity change below about -50%; inconclusive = mostly about -30% to -49%
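Secreted IL-1B measured by AlphaLISA bead assay after 16 h compound exposure of THP-1 cells; compounds (final up to 57.5 uM) added 1 h before LPS (250 ng/mL) and ATP (1.25 mM) stimulation; lower signal means less secretion.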
A number is an active result; - = inactive; ? = inconclusive; . = not tested or not shown. In the library only some 21% were active in any assay of this set; here they are far more common. Unless noted, calls come from the whole dose curve; as a rule, active = well fitted curve in the direction sought with a large enough effect; inconclusive = small, poorly fitted or top-dose-only effect, or another doubt; inactive = no such curve, though single readings can be large; an effect the other way counts as inactive or inconclusive.

SMILES	VP16 counter	ELG1 DNA repair	RORg inh	TDP1 cell CPT	TDP1 cell noCPT	IL1B secr inh
COc1ccc(C(C)=O)cc1CSc1nc2cc(C(=O)O)ccc2c(=O)n1Cc1ccccc1	-	-	-	-	?	-
CN(C)C(=O)c1cc(C(=O)Cc2ccccc2)c[nH]1	-	-	-	-	-	-
COc1cc(NC(=O)CSc2nc3nc(C)c(Cc4ccccc4)c(C)n3n2)cc(OC)c1OC	.	.	.	21µM	21µM	.
COc1ccc(CCN2CC(C(=O)NCCc3ccccc3C(F)(F)F)CCC2=O)cc1 (stereo unspecified)	-	?	-	-	-	-
C/C(=C\C(=O)OCCCCCCCCC(=O)O)C[C@@H]1OC[C@H](C[C@@H]2O[C@H]2[C@@H](C)[C@H](C)O)[C@@H](O)[C@H]1O	-	.	-	1µM	1.5µM	-
COc1ccc(NC(=O)c2cnc3cc(C)ccn3c2=O)c(OC)c1	.	.	.	-	-	.
NC(=O)OC[C@@H]1[C@H](NC(=O)/C(=N/OCC(=O)O)c2csc(N)n2)C(=O)N1S(=O)(=O)O	-	.	-	.	.	.
CC(C)c1ccccc1NC(=S)NCC1(N(C)C)CCCCC1	?	-	16µM	-	-	-
CC1CCCCN1C(=O)CSc1nnc(-c2ccc(Cl)s2)o1 (stereo unspecified)	-	?	-	?	29µM	-
CCNc1nc(C)c2cc(Br)c(=O)n(CC)c2n1	-	?	-	3.7µM	2.9µM	-
COc1cccc(OC)c1OCCN1CCC(C(=O)NC(c2ccc3c(c2)OCO3)c2ccccn2)CC1 (stereo unspecified)	.	.	.	-	-	-
CCCCNC(=S)N(C)/N=C/c1c(C)[nH]c2ccccc12	?	-	12.6µM	-	-	-
COc1cc(OC)c2c(-c3cccc(-c4ccc(OC(F)(F)F)cc4)c3)cc(=O)oc2c1	-	-	-	?	?	-
CCOc1ccccc1NC(=O)COC(=O)CN(C)S(=O)(=O)c1ccc(C)cc1	-	-	-	?	?	-
S=C(NCCc1ccccc1)N1CCCC1	.	.	.	-	-	-
Cc1ccc(S(=O)(=O)NNC(=O)c2cnn(-c3ccccc3)c2-n2cccc2)cc1	-	-	-	1.6µM	1.5µM	-
O=C(CC1CCCC1)NCCS(=O)(=O)N1CCN(c2ccccc2)CC1	.	.	.	?	?	-
COC(=O)N1CCC2(CCCN(C(=O)Nc3ccc(OC)cc3)C2)CC1	-	.	-	-	-	.
COc1cccc(/C=N/NC(=O)c2ccc(=O)n(C)c2)c1O	3.16µM	?	0.631µM	5.8µM	6.51µM	-
Nc1ncnc2c1ncn2[C@@H]1O[C@H](CNC(=O)[C@@H]2CCCN2S(=O)(=O)c2ccc(F)cc2)[C@@H](O)[C@H]1O	.	-	.	-	-	-
CC1=CC(C)(C)Nc2cc(C)c(C)cc21	-	-	-	-	-	-
O=C1C=CC(=O)N1c1ccccc1N1C(=O)C=CC1=O	.	.	.	0.92µM	0.58µM	-98
Cc1csc2nc(CCNS(=O)(=O)c3ccc(F)cc3)cn12	.	.	.	-	-	.
CN(C(=O)c1ccc(NC(=O)C2CCN(C(=O)OC(C)(C)C)CC2)cc1)C1CCC1	.	?	.	18µM	18µM	-
COc1ccc(-n2cnnc2SCc2ncc(-c3ccccc3)o2)cc1	-	-	-	-	-	-
CS(=O)(=O)c1ccccc1-c1nnc(NC(=O)c2ccco2)o1	.	-	.	-	-	-
COC(=O)c1ccc(C(NC(=O)OCc2ccccc2)/C(F)=C/[C@@H](C)C(=O)NCCc2c[nH]c3ccc(OC)cc23)cc1 (stereo partly specified)	-	.	?	.	.	.
S=c1[nH]ncn1/N=C/c1ccc(N2CCOCC2)cc1	-	?	?	-	-	-
COc1ccc(Nc2nc(N)nc(CSC(=S)N3CCN(C)CC3)n2)cc1	-	-	?	-	?	-
COc1ccc(-c2cc(-c3ccccc3)nc(-c3ccc4c(c3)NC(=O)CO4)c2)cc1	-	23µM	-	?	?	-

Source: PubChem BioAssay (National Center for Advancing Translational Sciences (NCATS))
